According to PubChem BioAssay AID1159580 (chemical genetic matrix, 2015):
Screen size: about 5,500 compounds; about 2,000 (36%) were called active. Not shown: some 18% with an inconclusive outcome. Cut-off read from the data, not from the text of the source: active = normalized growth mostly below about 0.91 (no sharp cut-off); inconclusive = no clear call, values can overlap the other calls; inactive = mostly above about 0.92. Some of the results follow.

Experiment: chemical genetic growth profiling, strain panel (AID 1159580);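 note: tested at 20 µM; growth read once vehicle control cultures reached saturation at 30 °C; 1 = growth at the plate median or of vehicle wells; lower values mean less growth of the strain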
Conditions: S. cerevisiae deletion strains, growth OD
[1] = locus YAR019C, strain CDC15, stronger effect = lower value
[2] = locus YBL105C, strain PKC1, stronger effect = lower value
[3] = locus YBR135W, strain CKS1, stronger effect = lower value
[4] = locus YBR136W, strain MEC1, stronger effect = lower value
[5] = locus YBR160W, strain CDC28, stronger effect = lower value
[6] = locus YDL017W, strain CDC7, stronger effect = lower value
[7] = locus YDL028C, strain MPS1, stronger effect = lower value
[8] = locus YDL101C, strain DUN1, stronger effect = lower value
[9] = locus YDL108W, strain KIN28, stronger effect = lower value
[10] = locus YDL132W, strain cdc53, stronger effect = lower value
[11] = locus YDL214C, strain PRR2, stronger effect = lower value
[12] = locus YDR052C, strain DBF4, stronger effect = lower value
[13] = locus YDR054C, strain cdc34, stronger effect = lower value
[14] = locus YDR226W, strain ADK1, stronger effect = lower value
[15] = locus YDR477W, strain SNF1, stronger effect = lower value
[16] = locus YER123W, strain YCK3, stronger effect = lower value
[17] = locus YER133W, strain GLC7, stronger effect = lower value
[18] = locus YFL009W, strain cdc4, stronger effect = lower value
[19] = locus YFL029C, strain CAK1, stronger effect = lower value
[20] = locus YFR003C, strain YPI1, stronger effect = lower value
[21] = locus YFR019W, strain FAB1, stronger effect = lower value
[22] = locus YFR028C, strain CDC14, stronger effect = lower value
[23] = locus YGR040W, strain KSS1, stronger effect = lower value
[24] = locus YGR052W, strain FMP48, stronger effect = lower value
[25] = locus YGR092W, strain DBF2, stronger effect = lower value
[26] = locus YHR030C, strain SLT2, stronger effect = lower value
[27] = locus YHR079C, strain IRE1, stronger effect = lower value
[28] = locus YHR082C, strain KSP1, stronger effect = lower value
[29] = locus YHR205W, strain SCH9, stronger effect = lower value
[30] = locus YIL147C, strain SLN1, stronger effect = lower value
[31] = locus YJL095W, strain BCK1, stronger effect = lower value
[32] = locus YJL128C, strain PBS2, stronger effect = lower value
[33] = locus YJL157C, strain FAR1, stronger effect = lower value
[34] = locus YJR016C, strain ILV3, stronger effect = lower value
[35] = locus YJR066W, strain TOR1 (second series), stronger effect = lower value
[36] = locus YJR066W, strain TOR1, stronger effect = lower value
[37] = locus YKL048C, strain ELM1, stronger effect = lower value
[38] = locus YKL067W, strain YNK1, stronger effect = lower value
[39] = locus YKL101W, strain HSL1, stronger effect = lower value
[40] = locus YKL193C, strain SDS22, stronger effect = lower value
[41] = locus YKL203C, strain TOR2, stronger effect = lower value
[42] = locus YLR113W, strain HOG1, stronger effect = lower value
[43] = locus YLR133W, strain CKI1, stronger effect = lower value
[44] = locus YLR403W, strain SFP1, stronger effect = lower value
[45] = locus YML070W, strain DAK1, stronger effect = lower value
[46] = locus YMR001C, strain CDC5, stronger effect = lower value
[47] = locus YMR205C, strain PFK2 (second series), stronger effect = lower value
[48] = locus YMR277W, strain FCP1, stronger effect = lower value
[49] = locus YNL006W, strain LST8, stronger effect = lower value
[50] = locus YNL020C, strain ARK1, stronger effect = lower value
[51] = locus YNL161W, strain CBK1, stronger effect = lower value
[52] = locus YNL183C, strain NPR1, stronger effect = lower value
[53] = locus YNL207W, strain RIO2, stronger effect = lower value
[54] = locus YNL222W, strain SSU72, stronger effect = lower value
[55] = locus YNL307C, strain MCK1 (second series), stronger effect = lower value
[56] = locus YOL078W, strain AVO1, stronger effect = lower value
[57] = locus YOL136C, strain PFK27, stronger effect = lower value
[58] = locus YOR061W, strain CKA2, stronger effect = lower value
[59] = locus YOR119C, strain RIO1, stronger effect = lower value
[60] = locus YOR231W, strain MKK1, stronger effect = lower value
[61] = locus YOR329C, strain SCD5, stronger effect = lower value
[62] = locus YPL031C, strain PHO85, stronger effect = lower value
[63] = locus YPL153C, strain RAD53, stronger effect = lower value
[64] = locus YPL204W, strain HRR25, stronger effect = lower value
[65] = locus YPL209C, strain IPL1, stronger effect = lower value
[66] = locus YPL256C, strain CLN2, stronger effect = lower value
[67] = locus YPR025C, strain CCL1, stronger effect = lower value
[68] = locus YPR106W, strain ISR1, stronger effect = lower value
[69] = locus YPR111W, strain DBF20, stronger effect = lower value
[70] = strain NNK1, stronger effect = lower value
[71] = strain TSCII, stronger effect = lower value

Measured: normalized growth

Cc1c(NCN2C(=O)CCC2=O)cc2c(c1[N+](=O)[O-])C(C)(C)CC2(C)C
inactive: [1] 0.963 | [2] 0.962 | [3] 0.967 | [4] 0.959 | [5] 0.967 | [6] 0.961 | [7] 0.962 | [8] 0.942 | [9] 0.965 | [10] 0.948 | [11] 0.925 | [12] 0.956 | [13] 0.958 | [14] 0.955 | [15] 0.913 | [16] 0.9 | [17] 0.879 | [18] 0.957 | [19] 0.95 | [20] 0.961 | [21] 0.952 | [22] 0.956 | [23] 0.912 | [24] 0.933 | [25] 0.931 | [26] 0.909 | [27] 0.894 | [28] 0.993 | [29] 0.904 | [30] 0.963 | [31] 0.839 | [32] 0.901 | [33] 0.92 | [34] 0.96 | [35] 0.861 | [36] 1.03 | [37] 0.928 | [38] 0.929 | [39] 0.922 | [40] 0.95 | [41] 0.978 | [43] 0.944 | [44] 0.921 | [45] 0.911 | [46] 0.956 | [47] 0.927 | [48] 0.96 | [49] 0.954 | [50] 0.932 | [51] 0.95 | [52] 0.977 | [53] 0.965 | [54] 0.959 | [55] 0.94 | [56] 0.952 | [57] 0.914 | [58] 0.945 | [59] 0.951 | [60] 0.943 | [61] 0.961 | [62] 0.899 | [63] 0.905 | [64] 0.891 | [65] 0.957 | [66] 0.87 | [67] 0.952 | [68] 0.949 | [69] 0.943 | [70] 0.937 | [71] 0.953
active: [42] 0.861

N#C/C(=N/Nc1ccc(Cl)cc1)C(N)=S
active: [1] 0.44 | [2] 0.434 | [3] 0.529 | [4] 0.513 | [5] 0.515 | [6] 0.616 | [7] 0.647 | [8] 0.345 | [9] 0.617 | [10] 0.43 | [11] 0.176 | [12] 0.825 | [13] 0.325 | [14] 0.57 | [15] 0.155 | [16] 0.197 | [17] 0.194 | [18] 0.468 | [19] 0.467 | [20] 0.644 | [21] 0.182 | [22] 0.577 | [23] 0.179 | [24] 0.204 | [25] 0.15 | [26] 0.208 | [27] 0.145 | [28] 0.206 | [29] 0.226 | [30] 0.627 | [31] 0.186 | [32] 0.628 | [33] 0.172 | [34] 0.574 | [35] 0.234 | [36] 0.244 | [37] 0.327 | [38] 0.167 | [39] 0.212 | [40] 0.42 | [41] 0.217 | [42] 0.275 | [43] 0.205 | [44] 0.175 | [45] 0.183 | [46] 0.475 | [47] 0.236 | [48] 0.352 | [49] 0.452 | [50] 0.182 | [51] 0.427 | [52] 0.185 | [53] 0.515 | [54] 0.428 | [55] 0.177 | [56] 0.483 | [57] 0.199 | [58] 0.23 | [59] 0.225 | [60] 0.171 | [61] 0.515 | [62] 0.207 | [63] 0.193 | [64] 0.203 | [65] 0.601 | [66] 0.231 | [67] 0.611 | [68] 0.475 | [69] 0.583 | [70] 0.471 | [71] 0.495
